Compound activity from PubChem BioAssay.
Only some compounds are listed: those with a hit (about 2.8% of all), similar ones and a draw of the others.
TROY signal inh – blocks TROY-dependent signaling in reporter cells; actives 0.98% (n = 360,000); AID 1347056; inhibition, % at 10 µM; Q293 LMP1-TROYcd NF-kB luciferase reporter, 4 h;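 active = compounds whose plate-normalised and pattern-corrected inhibition of the luciferase reporter signal at the single screening dose is 50% or more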
LGR2 antag – inhibitors of bursicon-induced Drosophila LGR2 receptor cAMP signaling | HEK293 LGR2, CRE-luciferase, bursicon-stimulated, 4 h | inhibition, % at 9.99 µM | actives 0.35% (n = 380,000);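 active = drop in luminescence signal, shown as inhibition above about 50% in the replicate tests, limit read from the data, passing the limit was not always enough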;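 note: agonist challenge used bursicon conditioned medium at about half maximal strength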
TWEAK-Fn14 inh – blocks TWEAK-Fn14 interaction in a reporter cell assay; TWEAK-stimulated Fn14 reporter cells, luciferase luminescence, 8 h; inhibition, % at 10 µM; actives 2% (n = 360,000); AID 1159606; in the data active = inhibition above about 50%
EWS-Fli block – blocks EWS/Fli oncoprotein-driven transcription; A673 NR0B1-luciferase reporter, viability-normalised; inhibition, % at 12.6 µM; actives 0.67% (n = 350,000);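 active = mean inhibition of at least 50% after viability correction, with every replicate also passing that limit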;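 note: firefly luciferase signal divided by Alamar Blue viability fluorescence both relative to DMSO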
PAX8 reporter – PAX8 transcriptional activity inhibition; RMG-I TPO-luciferase reporter, SteadyGlo, 24 h; inhibition, % at 12.6 µM; actives 1.2% (n = 360,000);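 active = mean replicate inhibition at least 60% with every replicate also reaching 60%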;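 note: luciferase light reporting Pax8 driven TPO promoter activity; plate controls were median of neutral control wells for no effect and mitoxantrone controls for full effect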
* = called active by the depositor; x = no result given.

SMILES	TROY signal inh	LGR2 antag	TWEAK-Fn14 inh	EWS-Fli block	PAX8 reporter
COc1ccc(C(=O)N2N=C(c3ccc(NS(C)(=O)=O)cc3)CC2c2cccs2)cc1 (stereo unspecified)	51.5*	-16.0	21.7	3.0	11.0
CC(C)NC(=O)N(C)C[C@H]1Oc2cc(C3=CCCC3)ccc2S(=O)(=O)N([C@@H](C)CO)C[C@H]1C	x	8.5	x	-6.1	x
C[C@H](O)C#Cc1cnc2c(c1)C(=O)N([C@@H](C)CO)C[C@@H](C)[C@H](CN(C)Cc1cccc(F)c1)O2	x	20.0	x	1.1	x
COc1ccc2c3c([nH]c2c1)[C@H](CO)N(C(=O)C1CCCCC1)CC31CN(C(=O)NC(C)C)C1	x	2.2	x	-14.7	-2.2
COc1ccc(-c2cn3ccccc3n2)cc1[N+](=O)[O-]	-80.0	-61.8	-29.6	-117.3	-247.8
O=c1cc(/C=C/c2ccccc2)oc2c1ccc1ccccc12	20.2	7.7	64.0*	x	9.8
C[C@H]1CCCCO[C@H](CN(C)C(=O)c2ccccc2)[C@@H](C)CN([C@@H](C)CO)C(=O)c2cc(NC(=O)Nc3ccc(C(F)(F)F)cc3)ccc2O1	x	-2.0	x	9.1	85.8*
Cc1cc(SCC(=O)Nc2ccccc2)n2ncc(-c3ccccc3)c2n1	62.5*	-2.8	32.0	22.2	25.6
CCN(CC)c1ccc(C(=O)NNC(=O)CCNC(=O)c2ccccc2)cc1	12.9	-15.2	2.5	-10.3	-21.2
O=C(C[C@@H]1CC[C@H]2NC[C@@H](O)COC[C@@H]2O1)NCCc1ccccc1	x	-1.6	x	11.9	20.8
C[C@@H]1CCCCO[C@@H](CN(C)Cc2ccc(Cl)c(Cl)c2)[C@H](C)CN([C@@H](C)CO)C(=O)c2cc(NS(=O)(=O)c3ccc(Cl)cc3)ccc2O1	x	7.6	x	9.1	104.2*
Cn1c(CC(=O)Nc2ccccc2F)nnc1SCC(=O)NC1=NCCS1	4.8	11.5	53.1*	-11.2	-12.4
CCCNC(=O)C[C@@H]1C[C@H]2c3cc(NC(=O)c4cccnc4)ccc3O[C@H]2[C@@H](CO)O1	x	-10.4	x	3.9	-0.6
Cc1noc(C)c1S(=O)(=O)Nc1cccc2c1O[C@H](CN(C)CC1CCCCC1)[C@H](C)CN([C@H](C)CO)C2=O	x	-26.7	x	-1.6	-9.9
C[C@H]1CCCCO[C@H](CN(C)C)[C@@H](C)CN([C@@H](C)CO)C(=O)c2cc(NC(=O)Nc3ccc(C(F)(F)F)cc3)ccc2O1	x	x	x	4.8	33.0
C[C@H](CO)N1C[C@H](C)[C@H](CN(C)CC2CC2)OCCCC[C@H](C)Oc2ccc(NC(=O)Nc3ccc4c(c3)OCO4)cc2C1=O	x	x	x	x	-0.2
Cc1ccc(C(=O)Nc2cc3ccccc3oc2=O)cc1	87.6*	99.1*	101.6*	79.1*	40.3
O=C(Nc1ccccc1)c1cc2ccccc2c(=O)s1	-48.8	-36.2	57.6*	x	-65.6
O=C(NC1CCCCC1)c1n[nH]c2c1CCCCC2	83.3*	91.1*	99.1*	78.6*	54.7
CCOC(=O)c1ccc(N/C=C\C(=O)c2cccc(OC)c2)cc1	9.5	-30.9	-15.3	x	-126.4
COC(=O)c1ccc(N/C=C/C(=O)c2ccccc2)cc1	-20.6	-37.1	50.6*	-49.7	-94.2
COc1cc(C(=O)Nc2ccc3c(c2)CCN3C(C)=O)cc(OC)c1OC	19.6	-0.9	18.4	66.9*	6.3
O=C(Nc1ccccc1)c1ccc2c(c1)CCN2S(=O)(=O)c1ccccc1	-0.5	8.9	-0.8	-6.4	1.5
Cc1nn2cc(-c3ccc(-c4ccccc4)cc3)nc2s1	x	x	35.7	x	x
Cc1cc(C(=O)CSc2nnc(-c3cccs3)n2Cc2ccccc2)c(C)n1C	-16.7	x	11.0	x	x
SMILES	TROY signal inh	LGR2 antag	TWEAK-Fn14 inh	EWS-Fli block	PAX8 reporter
COC1C(CO)OC(n2c3c(Cl)cccc3c3c4c(c5c6cccc(Cl)c6[nH]c5c32)C(=O)NC4=O)C(O)C1O (stereo unspecified)	18.4	60.2*	-0.1	56.0*	113.1*
O=[N+]([O-])c1ccc(S(=O)(=O)c2cccc(C(F)(F)F)c2)nc1	62.0*	x	-2.6	x	x
C=CCN1C(=O)[C@]2(O[C@H](CCn3cc([C@H](O)c4ccccc4)nn3)[C@@H]([Si](C)(C)c3ccc(OC)cc3)[C@@H]2C)c2cc(N3CCOC3=O)ccc21	x	x	x	15.7	0.8
CC(C)Oc1ccc(CSC(=N)N)cc1	-2.4	x	65.0*	x	11.5
O=C(C[C@H]1C=C[C@@H](NC(=O)Nc2ccc3c(c2)OCO3)[C@H](CO)O1)NCCCN1CCOCC1	x	-2.7	x	-10.1	-8.7
COc1ccc(NC(=O)CN2C(=O)NC3(CCCC3)C2=O)c(OC)c1	7.4	-18.2	81.2*	1.2	8.8
C=CC(=O)N1C/C(=C/c2ccc(F)cc2)C(=O)/C(=C\c2ccc(F)cc2)C1	78.6*	100.9*	105.9*	86.9*	99.7*
C[C@H](CO)N1C[C@H](C)[C@H](CN(C)C(=O)Nc2ccccc2)OCCCC[C@H](C)Oc2ccc(NC(=O)C3CCCCC3)cc2C1=O	x	68.7*	x	1.2	-8.6
CC(=O)Nc1ccc(N2CCOCC2)c(S(=O)(=O)Nc2ccccc2Cl)c1	-10.9	9.1	15.5	-0.5	2.3
C[C@H](CO)N1C[C@H](C)[C@@H](CN(C)C(=O)Nc2ccc3c(c2)OCO3)Oc2c(NS(=O)(=O)c3cccs3)cccc2C1=O	x	x	x	-81.0	x
CCCC(=O)N1CC2(CN[C@@H](CO)c3c2c2ccc(OC)cc2n3C)C1	x	-20.8	x	-2.7	x
CCCc1nc([N+](=O)[O-])c(S(=O)(=O)c2ccccc2)n1CC(C)C	25.7	13.4	83.2*	-24.2	86.0*
Cc1ccc(C(=O)Nc2ccc3c(c2)OCCO3)cc1	42.7	66.5*	84.0*	69.0*	49.6
C[C@@H]1CCCCO[C@H](CN(C)S(=O)(=O)c2ccc(Cl)cc2)[C@H](C)CN([C@@H](C)CO)C(=O)c2cc(NC(=O)CCCN(C)C)ccc2O1	x	-13.8	x	-6.0	22.4
Cn1c(=O)c(Cc2ccccc2)c(O)c2ccccc21	10.7	-6.0	-7.5	-1.2	x
COc1cc(/C=C/c2ccc3c(Br)cc(Br)c(O)c3n2)ccc1O	-3.7	-1.1	23.6	32.3	73.2*
Cc1ccc2nc(C(F)(F)F)c(C#N)c(N)c2c1	53.2*	65.4*	64.4*	10.8	x
Cc1noc(C)c1NC(=O)N(C)C[C@H]1Oc2ccc(NC(=O)Nc3ccc(C(F)(F)F)cc3)cc2C(=O)N([C@H](C)CO)C[C@H]1C	x	-12.0	x	-1.6	-1.3
O=C(c1cccs1)c1ccccc1Cc1cccs1	-23.7	-19.6	92.2*	-7.9	1.9
COc1ccc(CNC(=O)C[C@@H]2C=C[C@H](NC(=O)c3cccc(F)c3)[C@@H](CO)O2)cc1	x	11.6	x	-4.8	10.6
